Most compounds without a hit are left out; they make up all but 32% or so of the library.
CYP2C19 inhib = blocks human cytochrome P450 2C19; P33261; CYP2C19 Supersomes, luciferin-H EGE luminescence, 30 min; inhibition, % at 5 µM; 96,000 compounds, 21% hits;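 active = CYP2C19 inhibition above a set limit at 5 µM in the primary screen, cut at about 50% in these data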
Target sequence (P33261 whole entry, looked up): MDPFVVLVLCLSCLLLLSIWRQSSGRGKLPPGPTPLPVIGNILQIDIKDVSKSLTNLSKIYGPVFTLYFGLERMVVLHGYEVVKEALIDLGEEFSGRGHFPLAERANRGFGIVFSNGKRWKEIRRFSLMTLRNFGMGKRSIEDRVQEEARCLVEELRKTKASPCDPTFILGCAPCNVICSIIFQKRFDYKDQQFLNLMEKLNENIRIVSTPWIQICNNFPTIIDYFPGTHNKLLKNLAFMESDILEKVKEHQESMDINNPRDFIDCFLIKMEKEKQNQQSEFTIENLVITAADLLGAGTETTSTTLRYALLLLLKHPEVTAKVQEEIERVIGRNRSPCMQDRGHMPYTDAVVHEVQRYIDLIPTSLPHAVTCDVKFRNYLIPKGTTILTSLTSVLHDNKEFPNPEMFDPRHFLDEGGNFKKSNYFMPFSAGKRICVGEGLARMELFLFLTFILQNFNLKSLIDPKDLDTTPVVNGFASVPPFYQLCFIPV
CYP2C9 inhib = human CYP2C9 inhibition. 96,000 compounds, 20% hits. inhibition, % at 5 µM. CYP2C9 Supersomes, luciferin-H conversion, luminescence. P11712;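 active = blocking of liver enzyme CYP2C9 beyond about 50% at 5 µM, limit read from the data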
CYP2C9 act = increases human cytochrome P450 2C9 activity | P11712 | recombinant CYP2C9, luciferin-H conversion, luminescence; active compounds read high; factor 1 = untreated enzyme, 0 = blocked | activation factor at 5 µM | 96,000 compounds, 1.4% hits;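 active = activation factor of 2 or more for CYP2C9 at a 5 µM dose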
CYP2C19 activ = increases human CYP2C19 enzyme activity. P33261. 96,000 tested, under 10 active. activation factor at 5 µM. AID 1025. recombinant CYP2C19, luciferin-H EGE luminescence; active compounds read high; 0 = fully inhibited enzyme, 1 = untreated enzyme;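 active = activation factor of at least 2 at 5 µM in the primary screen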
PostGolgi ctrl = yeast control strain growth, post-Golgi counter-screen | efflux-deficient yeast background strain, growth absorbance A615, 16 h | inhibition, % at 10 µM | 98,000 compounds, 5% hits | AID 738
PostGolgi yeast = growth inhibition of a yeast mutant, post-Golgi transport screen | inhibition, % at 10 µM | AID 739 | 98,000 compounds, 0.9% hits | post-Golgi transport phenotypic cell assay;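 also: yeast cells grown in 1536-well plates; yeast grown about 18 h at 30C before absorbance read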
Hits are given with their value; . = inactive; / = no result shown. Rule as the data show it, unless noted: active = inhibition above about 30%; inactive = the rest.

SMILES | CYP2C19 inhib | CYP2C9 inhib | CYP2C9 act | CYP2C19 activ | PostGolgi ctrl | PostGolgi yeast
CCCOc1ccc(N2C(=O)CC(S/C(N)=N/N=C(\C)c3cccs3)C2=O)cc1 (centres undefined) | . | . | . | . | . | .
CCN(CC)S(=O)(=O)c1cccc(NC(=O)C2SC(=Nc3ccc(C)cc3C)C(C(=O)NCC3CCCO3)=C2N)c1 (centres undefined) | 62.2 | 93.1 | . | . | . | .
O=C(NCc1ccco1)C1CCN(c2nc3ccccc3n2Cc2ccc(F)cc2)CC1 | . | . | . | . | . | .
Cc1ccc(CCN2CC(C(=O)NCCCOC(C)C)CC2=O)cc1 (centres undefined) | . | . | . | . | . | .
COC(=O)CSc1nc2ccccc2nc1SCC(=O)OC | 54 | . | . | . | . | .
CC(CCc1ccccc1)NC(=O)CSc1nnnn1C (centres undefined) | . | . | . | . | . | .
O=C(CC1(O)C(=O)N(Cc2ccccc2)c2ccccc21)c1ccncc1 (centres undefined) | 95.5 | 66.5 | . | . | . | .
CCc1ccc(NC(=O)CCn2ccnc2C)cc1 | 82.9 | 68.5 | . | . | . | .
O=S(=O)(NC1CCCCC1NS(=O)(=O)c1ccc(F)cc1)c1ccc(F)cc1 (centres undefined) | 62 | 87 | . | . | . | .
CC(NC(=O)c1cccc(C(F)(F)F)c1)C1CCCO1 (centres undefined) | . | . | . | . | . | .
CCn1c(SCc2nc3ccccc3[nH]2)nnc1-c1cccs1 | 99 | . | . | . | . | .
COc1ccc(CC(C)N2CCN(c3cccc(C(F)(F)F)c3)CC2)cc1OC (centres undefined) | . | . | . | . | . | .
Cc1ccc(CN2CCN(Cc3ccccc3C(F)(F)F)CC2)cc1 | 64 | . | . | . | . | .
COc1ccc(/C=C/C(=O)c2ccccc2O)cc1CN1CCOCC1 | 57.8 | . | . | . | . | .
Cc1ccc(OCCN2CCN(C(=O)CCC(=O)Nc3nnc(C)s3)CC2)cc1 | / | / | / | / | . | .
CC1(C)CC(=O)C2=C(C1)N(Cc1cccnc1)C(=O)C2(NC(=O)c1cccnc1)C(F)(F)F (centres undefined) | . | . | . | . | . | .
O=C(NCc1ccncc1)c1c(F)c(F)c(F)c(F)c1F | . | 67 | . | . | . | .
O=C(CSCc1cccc(Cl)c1)N1CCN(Cc2ccc3c(c2)OCO3)CC1 | . | . | . | . | . | 48
Cc1ccc(C)c(-n2nnnc2Sc2nnnn2-c2ccccc2)c1 | / | / | / | / | . | .
Cc1ccc(CNC(=O)C(OC(=O)c2ccco2)C(C)C)cc1 (centres undefined) | 86 | 61 | . | . | . | .
O=C(NCc1ccco1)c1nnc(Cc2ccc(Cl)cc2)o1 | . | . | . | . | . | .
NCCN1CCN(CCN)CC1 | . | . | . | . | . | .
CCNc1sc(C(=O)c2cccs2)c(N)c1-c1nc2ccccc2s1 | 53 | 90 | . | . | 36 | .
O=C(NC1CCCCC1)C(Cc1ccccc1)N1C(=O)C2C3CCC(C3)C2C1=O (centres undefined) | . | . | . | . | . | .
CCn1nc(C(=O)Nc2nc3ccc(C)cc3s2)c2ccccc2c1=O | . | . | . | . | . | .
SMILES | CYP2C19 inhib | CYP2C9 inhib | CYP2C9 act | CYP2C19 activ | PostGolgi ctrl | PostGolgi yeast
O=C(Nc1nnc(-c2cccs2)o1)c1ccco1 | . | . | . | . | . | .
CN(C)C(=O)c1cc(Cl)ccc1Sc1cc(Cl)ccc1Cl | 96.9 | 83.6 | . | . | 56.0 | .
CCOC(=O)CSc1nc(C)cc(C)c1C#N | . | . | . | . | . | .
O=C(c1ccco1)N1CCN(S(=O)(=O)c2ccc3c(c2)OCCO3)CC1 | 96 | . | . | . | . | .
O=C1c2ccccc2NC(c2ccc3c(c2)OCO3)N1O (centres undefined) | . | . | . | . | . | .
C=CCc1ccccc1OCC(O)CN1CCN(c2ccccc2F)CC1 (centres undefined) | 66 | 55 | . | . | . | .
Cc1sc2nc(C3CC3)nc(NCCNS(C)(=O)=O)c2c1C | . | 76 | . | . | . | .
CC(C)OC(=O)C1C2C=CC3(CN(C(C)c4ccc(Br)cc4)C(=O)C13)O2 (centres undefined) | 83 | . | . | . | . | .
O=C(NCCCN1CCCC1=O)c1cccc(C(F)(F)F)c1 | . | 77.1 | . | . | 35.1 | .
O=C1CC(C(=O)Nc2cccc3ccccc23)C2(CCCC2)O1 (centres undefined) | . | . | . | . | . | .
O=C(c1cccc(C(=O)N2CCN(c3ncccn3)CC2)c1)N1CCN(c2ncccn2)CC1 | . | . | . | . | . | .
CCSc1nnc(-c2cccnc2)n1-c1ccc(Cl)c(C)c1 | . | . | . | . | . | .
Cc1cc(C)n(C(=O)c2cc3c(s2)CCCC3)n1 | . | . | . | . | . | .
CCN(CC)C(=O)c1sc(NC(=O)c2ccoc2C)c(C(=O)OC)c1C | . | . | . | . | . | .
COC(=O)c1[nH]c2ccccc2c1NC(=O)CN1CCN(C(=O)c2ccco2)CC1 | . | . | . | . | . | .
Cc1ccc(S(=O)(=O)N2CCOCC2)cc1C(=O)O | . | . | . | . | . | .
N#CC(c1ccc(Cl)cc1)c1ncc(C(F)(F)F)cc1Cl (centres undefined) | 94.3 | . | . | . | . | .
N#CC1=C(N)Oc2n[nH]c(-c3ccccc3)c2C1c1cccnc1 (centres undefined) | . | . | . | . | . | .
CN(CCCC(=O)NCc1ccco1)S(=O)(=O)c1ccccc1 | . | . | . | . | . | .
Cc1oc(-c2ccccc2F)nc1CN1CCC(C(=O)NCc2cccs2)CC1 | . | . | . | . | . | .
CC(=O)c1ccc(NS(=O)(=O)c2ccccc2)cc1 | 61 | 79 | . | . | . | .
CS(=O)(=O)c1ccc2nc(NC(=O)Oc3ccccc3)sc2c1 | . | 70.3 | . | . | . | .
Cc1cc(NS(=O)(=O)c2ccc(NC(=O)C(C)Oc3ccc(Cl)cc3)cc2)no1 (centres undefined) | . | . | . | . | . | .
COc1ccc(C(=O)NCc2oc(-c3ccccc3)cc2C(=O)O)cc1 | . | . | . | . | . | .
O=C(CSc1nnc(Cn2c(=O)sc3ccccc32)n1-c1ccccc1)NCc1ccco1 | / | / | / | / | . | .
SMILES | CYP2C19 inhib | CYP2C9 inhib | CYP2C9 act | CYP2C19 activ | PostGolgi ctrl | PostGolgi yeast
CN1CCN(Cc2cccc(Oc3ccccc3)c2)CC1 | 69 | . | . | . | . | .
Cc1c(C)n(CC(O)CN2CCCCC2)c2ccccc12 (centres undefined) | . | . | . | . | . | .
Cn1c(N)c(C(=O)CSc2nc3ccccc3n2-c2ccccc2)c(=O)n(C)c1=O | . | . | . | . | / | /
C=CCN(C(=O)CN1CCOCC1)c1nc(C)c(-c2ccccc2)s1 | 70 | . | . | . | . | .
CC1(C)CN(c2ccccc2)N(Cc2ccc(F)cc2)C1=O | 60.0 | . | . | . | . | .
CCOc1ccc(C(=O)CN2CCN(S(=O)(=O)c3ccc(Br)cc3)CC2)cc1 | . | . | . | . | . | .
COc1ccc(C)cc1S(=O)(=O)Nc1cccc(Cl)c1 | . | . | . | . | 43 | .
O=C(Nc1sc2c(c1C(=O)NCC1CCCO1)CCCC2)c1cccs1 (centres undefined) | . | . | . | . | 68 | 86

Compound activity from PubChem.
